# Laboratory results as given in the supplement of paper PMC10849652.
# Targets with a hit are over-represented here; the source holds about 7,900 in all. About 0.6% of all pairs of compound and target were hits.
# Compound: CS(=O)(=O)c1ccc(-c2cnc(N)c(C(=O)Nc3ccccc3)n2)cc1
# Test: log2 fold change, soluble protein after heating vs DMSO (PISA); higher = thermal stabilisation; K562 cells, 10 uM, 30 min; active = over 0.2 and 3.5 SD of the protein, either way, in both replicates (recomputed)
# How it was run: (§1)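 Quantification of soluble protein used TMTpro 16plex LC-MS/MS, with channel sums equalised. Samples were the supernatant after 21,000xg for 90 min of pooled aliquots from K562 cells (2×10^6 cells/mL) treated with 10 μM compound for 30 min, heated for 3 min over 48°C-58°C, and extracted in PBS with 0.5% NP-40 at 4°C. Values, from duplicates, describe thermal stability against control samples on a log2 fold-change scale.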
# Sequence of UniProt Q15111 (Q15111 whole entry, looked up): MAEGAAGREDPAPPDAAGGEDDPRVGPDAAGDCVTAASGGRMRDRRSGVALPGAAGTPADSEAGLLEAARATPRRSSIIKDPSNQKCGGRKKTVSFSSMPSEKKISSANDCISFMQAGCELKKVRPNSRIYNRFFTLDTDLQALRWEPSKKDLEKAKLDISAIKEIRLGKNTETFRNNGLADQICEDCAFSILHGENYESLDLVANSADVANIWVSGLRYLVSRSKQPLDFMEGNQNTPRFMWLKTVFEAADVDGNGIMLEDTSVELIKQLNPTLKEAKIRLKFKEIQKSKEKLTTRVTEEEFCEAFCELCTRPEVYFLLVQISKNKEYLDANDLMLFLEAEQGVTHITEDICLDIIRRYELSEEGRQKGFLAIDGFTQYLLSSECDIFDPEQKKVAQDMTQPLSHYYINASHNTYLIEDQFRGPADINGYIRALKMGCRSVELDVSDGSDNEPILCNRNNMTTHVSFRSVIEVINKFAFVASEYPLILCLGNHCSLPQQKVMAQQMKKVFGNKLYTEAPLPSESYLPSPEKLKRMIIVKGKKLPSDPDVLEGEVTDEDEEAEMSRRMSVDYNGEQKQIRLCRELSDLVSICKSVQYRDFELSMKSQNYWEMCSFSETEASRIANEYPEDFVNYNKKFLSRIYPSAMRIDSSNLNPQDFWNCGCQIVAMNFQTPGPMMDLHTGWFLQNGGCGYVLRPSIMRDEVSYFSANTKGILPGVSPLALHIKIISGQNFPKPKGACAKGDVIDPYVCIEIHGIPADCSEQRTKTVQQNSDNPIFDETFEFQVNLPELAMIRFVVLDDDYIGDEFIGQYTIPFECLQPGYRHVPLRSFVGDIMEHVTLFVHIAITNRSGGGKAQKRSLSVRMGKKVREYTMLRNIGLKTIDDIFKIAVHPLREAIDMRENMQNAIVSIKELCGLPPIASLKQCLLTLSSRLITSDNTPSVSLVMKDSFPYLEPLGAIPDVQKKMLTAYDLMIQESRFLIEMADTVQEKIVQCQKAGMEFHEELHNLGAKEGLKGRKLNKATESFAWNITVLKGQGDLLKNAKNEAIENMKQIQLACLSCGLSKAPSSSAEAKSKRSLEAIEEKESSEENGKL
# Sequence of UniProt O00233 (O00233 whole entry, looked up): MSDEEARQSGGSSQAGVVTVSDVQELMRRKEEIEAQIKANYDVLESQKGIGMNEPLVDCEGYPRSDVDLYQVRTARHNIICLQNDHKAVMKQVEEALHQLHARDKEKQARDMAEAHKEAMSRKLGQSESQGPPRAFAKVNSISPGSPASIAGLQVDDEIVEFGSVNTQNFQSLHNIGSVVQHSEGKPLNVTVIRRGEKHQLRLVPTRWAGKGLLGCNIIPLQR
# Sequence of UniProt Q8NDX5 (Q8NDX5 whole entry, looked up): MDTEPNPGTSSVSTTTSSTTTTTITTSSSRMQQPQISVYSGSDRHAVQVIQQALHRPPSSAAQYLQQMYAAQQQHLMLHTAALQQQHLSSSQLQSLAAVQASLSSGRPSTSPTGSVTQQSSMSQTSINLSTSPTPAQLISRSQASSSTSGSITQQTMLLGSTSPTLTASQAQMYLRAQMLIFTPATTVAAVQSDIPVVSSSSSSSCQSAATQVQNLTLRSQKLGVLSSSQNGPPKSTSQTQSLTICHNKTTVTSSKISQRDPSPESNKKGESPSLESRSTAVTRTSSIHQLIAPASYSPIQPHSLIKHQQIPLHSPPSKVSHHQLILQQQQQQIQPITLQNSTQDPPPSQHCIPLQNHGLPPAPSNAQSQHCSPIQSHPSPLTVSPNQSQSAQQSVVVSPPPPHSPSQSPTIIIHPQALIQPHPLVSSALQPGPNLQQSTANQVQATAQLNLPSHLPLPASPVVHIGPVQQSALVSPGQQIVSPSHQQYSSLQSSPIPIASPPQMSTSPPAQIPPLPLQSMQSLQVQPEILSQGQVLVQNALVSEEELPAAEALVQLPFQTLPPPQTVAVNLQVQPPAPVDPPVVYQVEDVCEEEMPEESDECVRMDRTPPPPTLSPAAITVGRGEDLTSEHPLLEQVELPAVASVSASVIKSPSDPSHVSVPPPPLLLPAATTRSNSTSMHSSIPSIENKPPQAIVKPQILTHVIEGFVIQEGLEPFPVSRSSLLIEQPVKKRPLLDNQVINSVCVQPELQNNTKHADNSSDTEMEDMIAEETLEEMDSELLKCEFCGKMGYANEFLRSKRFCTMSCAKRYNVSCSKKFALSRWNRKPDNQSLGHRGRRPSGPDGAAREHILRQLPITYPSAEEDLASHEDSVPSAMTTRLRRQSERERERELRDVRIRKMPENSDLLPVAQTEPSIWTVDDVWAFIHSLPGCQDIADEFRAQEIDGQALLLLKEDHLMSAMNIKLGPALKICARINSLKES
# Sequence of UniProt Q9H307 (Q9H307 whole entry, looked up): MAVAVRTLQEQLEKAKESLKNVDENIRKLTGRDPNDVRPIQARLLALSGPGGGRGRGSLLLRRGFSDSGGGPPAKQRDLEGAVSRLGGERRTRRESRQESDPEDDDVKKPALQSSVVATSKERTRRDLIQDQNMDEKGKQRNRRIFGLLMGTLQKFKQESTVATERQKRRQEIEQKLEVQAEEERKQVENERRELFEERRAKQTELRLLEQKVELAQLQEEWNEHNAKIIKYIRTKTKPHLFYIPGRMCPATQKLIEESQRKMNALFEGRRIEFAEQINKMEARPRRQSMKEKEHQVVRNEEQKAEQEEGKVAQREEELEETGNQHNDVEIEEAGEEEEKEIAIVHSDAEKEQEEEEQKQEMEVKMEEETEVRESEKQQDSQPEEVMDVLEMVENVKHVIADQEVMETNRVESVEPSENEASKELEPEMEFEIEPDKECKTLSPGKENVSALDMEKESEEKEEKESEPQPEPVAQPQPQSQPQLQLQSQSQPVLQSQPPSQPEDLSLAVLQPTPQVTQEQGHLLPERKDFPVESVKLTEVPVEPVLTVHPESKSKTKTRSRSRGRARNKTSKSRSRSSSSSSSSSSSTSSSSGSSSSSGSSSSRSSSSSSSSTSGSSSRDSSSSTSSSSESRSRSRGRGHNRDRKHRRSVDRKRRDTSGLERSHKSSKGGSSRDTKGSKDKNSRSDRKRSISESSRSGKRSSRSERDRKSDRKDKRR
# Sequence of UniProt P43686 (P43686 whole entry, looked up): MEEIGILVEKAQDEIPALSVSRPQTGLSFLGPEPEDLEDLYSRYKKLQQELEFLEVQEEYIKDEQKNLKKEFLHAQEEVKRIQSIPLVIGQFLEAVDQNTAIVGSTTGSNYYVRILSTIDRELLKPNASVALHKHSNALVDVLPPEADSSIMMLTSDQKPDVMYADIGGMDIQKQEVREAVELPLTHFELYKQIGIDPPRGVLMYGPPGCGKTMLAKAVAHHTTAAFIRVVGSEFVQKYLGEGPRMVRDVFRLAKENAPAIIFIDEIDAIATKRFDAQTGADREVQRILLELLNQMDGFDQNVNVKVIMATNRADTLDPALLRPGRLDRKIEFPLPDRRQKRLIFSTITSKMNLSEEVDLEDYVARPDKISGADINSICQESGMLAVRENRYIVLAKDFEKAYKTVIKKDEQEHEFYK
# Sequence of UniProt Q96AD5 (Q96AD5 whole entry, looked up): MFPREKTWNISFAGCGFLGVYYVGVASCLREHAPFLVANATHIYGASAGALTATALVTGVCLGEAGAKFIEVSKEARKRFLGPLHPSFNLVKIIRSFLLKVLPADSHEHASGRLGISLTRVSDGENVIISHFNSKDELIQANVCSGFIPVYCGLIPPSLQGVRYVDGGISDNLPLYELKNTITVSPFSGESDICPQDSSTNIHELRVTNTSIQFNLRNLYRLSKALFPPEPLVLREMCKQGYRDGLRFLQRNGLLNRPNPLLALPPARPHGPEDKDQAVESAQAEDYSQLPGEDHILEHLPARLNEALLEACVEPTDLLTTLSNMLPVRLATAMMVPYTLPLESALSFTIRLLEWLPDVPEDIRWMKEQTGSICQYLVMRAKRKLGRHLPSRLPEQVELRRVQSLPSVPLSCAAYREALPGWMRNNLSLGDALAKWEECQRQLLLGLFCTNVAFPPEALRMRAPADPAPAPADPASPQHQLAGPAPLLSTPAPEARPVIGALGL
# Sequence of UniProt Q9NR22 (Q9NR22 whole entry, looked up): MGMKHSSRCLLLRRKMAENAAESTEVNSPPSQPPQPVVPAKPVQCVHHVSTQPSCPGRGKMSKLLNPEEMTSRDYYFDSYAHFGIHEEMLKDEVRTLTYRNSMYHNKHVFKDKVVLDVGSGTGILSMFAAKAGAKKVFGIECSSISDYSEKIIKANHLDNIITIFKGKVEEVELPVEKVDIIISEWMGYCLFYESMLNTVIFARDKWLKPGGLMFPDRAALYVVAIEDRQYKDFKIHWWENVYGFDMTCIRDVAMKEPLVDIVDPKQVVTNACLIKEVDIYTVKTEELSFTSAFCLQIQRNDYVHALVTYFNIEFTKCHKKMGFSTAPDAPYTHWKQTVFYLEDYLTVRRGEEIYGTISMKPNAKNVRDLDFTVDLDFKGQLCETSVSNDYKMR
# Sequence of UniProt O43741 (O43741 whole entry, looked up): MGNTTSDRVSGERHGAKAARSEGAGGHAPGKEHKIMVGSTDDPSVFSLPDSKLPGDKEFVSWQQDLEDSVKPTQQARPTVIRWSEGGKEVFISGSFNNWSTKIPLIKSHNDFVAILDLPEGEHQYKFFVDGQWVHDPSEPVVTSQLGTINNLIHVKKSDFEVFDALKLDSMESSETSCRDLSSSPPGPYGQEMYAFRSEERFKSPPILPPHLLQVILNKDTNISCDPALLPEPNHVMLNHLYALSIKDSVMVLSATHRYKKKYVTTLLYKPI
# Sequence of UniProt Q12974 (Q12974 whole entry, looked up): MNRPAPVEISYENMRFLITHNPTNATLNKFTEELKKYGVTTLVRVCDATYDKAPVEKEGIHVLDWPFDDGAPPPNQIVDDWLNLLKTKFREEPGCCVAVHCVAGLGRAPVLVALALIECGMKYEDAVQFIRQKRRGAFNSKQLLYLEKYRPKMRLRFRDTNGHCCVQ
# Sequence of UniProt Q15185 (Q15185 whole entry, looked up): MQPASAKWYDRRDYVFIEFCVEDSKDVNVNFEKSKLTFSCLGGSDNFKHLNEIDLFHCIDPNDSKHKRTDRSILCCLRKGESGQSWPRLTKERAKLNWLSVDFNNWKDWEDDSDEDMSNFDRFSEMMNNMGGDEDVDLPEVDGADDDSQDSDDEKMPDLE
row,Target,log2 fold change
1,PELP1 (UniProt Q8IZL8),-0.006 (inactive)
2,PDE2A (UniProt O00408),-0.064 (inactive)
3,PSMD1 (UniProt Q99460),-0.009 (inactive)
4,POLR2M (UniProt Q6EEV4),-0.03 (inactive)
5,POGLUT1 (UniProt Q8NBL1),0.064 (inactive)
6,PTP4A2 (UniProt Q12974),-0.001 (inactive)
7,PNN (UniProt Q9H307),-0.043 (inactive)
8,PRPF40A (UniProt O75400),-0.023 (inactive)
9,PIKFYVE (UniProt Q9Y2I7),-0.016 (inactive)
10,PCYT1A (UniProt P49585),-0.031 (inactive)
11,PHC3 isoform 7 (UniProt Q8NDX5),-0.068 (inactive)
12,PSMB9 (UniProt P28065),0.259 (inactive)
13,PRPF4B (UniProt Q13523),0.024 (inactive)
14,PNPLA2 (UniProt Q96AD5),0.048 (inactive)
15,PARP1 (UniProt P09874),0.088 (inactive)
16,PDIK1L (UniProt Q8N165),0.009 (inactive)
17,PTPN23 (UniProt Q9H3S7),0.014 (inactive)
18,PPP1R14A (UniProt Q96A00),0.078 (inactive)

row,Target,log2 fold change
1,PIK3R1 (UniProt P27986),0.033 (inactive)
2,PKM isoform 2 (UniProt P14618),-0.053 (inactive)
3,PSMC4 (UniProt P43686),0 (inactive)
4,PHAX (UniProt Q9H814),-0.034 (inactive)
5,POLR2K (UniProt P53803),0.029 (inactive)
6,PLSCR1 (UniProt O15162),0.079 (inactive)
7,PSMD9 (UniProt O00233),-0.041 (inactive)
8,PIK3CD (UniProt O00329),-0.019 (inactive)
9,PTGES3 (UniProt Q15185),0.047 (inactive)
10,POLR2C (UniProt P19387),0.019 (inactive)
11,PHKG2 (UniProt P15735),0.015 (inactive)
12,QRICH1 (UniProt Q2TAL8),-0.01 (inactive)
13,PSMD3 (UniProt O43242),0.058 (inactive)
14,PKN2 (UniProt Q16513),0.025 (inactive)
15,PRKAB2 (UniProt O43741),-0.08 (inactive)
16,PLCL1 (UniProt Q15111),0.112 (inactive)
17,PCBP1 (UniProt Q15365),0.012 (inactive)
18,PRMT8 (UniProt Q9NR22),-0.046 (inactive)

# Compound: C[C@@H](Oc1cc(-c2cnn(C3CCNCC3)c2)cnc1N)c1c(Cl)ccc(F)c1Cl [crizotinib]
# Test: as above
# How it was run: as §1
row,Target,log2 fold change
1,PELP1 (UniProt Q8IZL8),-0.012 (inactive)
2,PDE2A (UniProt O00408),0.004 (inactive)
3,PSMD1 (UniProt Q99460),-0.002 (inactive)
4,POLR2M (UniProt Q6EEV4),-0.021 (inactive)
5,POGLUT1 (UniProt Q8NBL1),0.059 (inactive)
6,PTP4A2 (UniProt Q12974),0.047 (inactive)
7,PNN (UniProt Q9H307),-0.154 (inactive)
8,PRPF40A (UniProt O75400),0.071 (inactive)
9,PIKFYVE (UniProt Q9Y2I7),-0.068 (inactive)
10,PCYT1A (UniProt P49585),-0.032 (inactive)
11,PHC3 isoform 7 (UniProt Q8NDX5),-0.194 (inactive)
12,PSMB9 (UniProt P28065),0 (inactive)
13,PRPF4B (UniProt Q13523),-0.006 (inactive)
14,PNPLA2 (UniProt Q96AD5),-0.055 (inactive)
15,PARP1 (UniProt P09874),0.037 (inactive)
16,PDIK1L (UniProt Q8N165),-0.082 (inactive)
17,PTPN23 (UniProt Q9H3S7),0.057 (inactive)
18,PPP1R14A (UniProt Q96A00),0.011 (inactive)

row,Target,log2 fold change
1,PIK3R1 (UniProt P27986),-0.044 (inactive)
2,PKM isoform 2 (UniProt P14618),-0.033 (inactive)
3,PSMC4 (UniProt P43686),0.007 (inactive)
4,PHAX (UniProt Q9H814),0.097 (inactive)
5,POLR2K (UniProt P53803),0.18 (inactive)
6,PLSCR1 (UniProt O15162),0.017 (inactive)
7,PSMD9 (UniProt O00233),-0.069 (inactive)
8,PIK3CD (UniProt O00329),0.009 (inactive)
9,PTGES3 (UniProt Q15185),0.066 (inactive)
10,POLR2C (UniProt P19387),0.127 (inactive)
11,PHKG2 (UniProt P15735),0 (inactive)
12,QRICH1 (UniProt Q2TAL8),-0.2 (inactive)
13,PSMD3 (UniProt O43242),0.003 (inactive)
14,PKN2 (UniProt Q16513),-0.191 (inactive)
15,PRKAB2 (UniProt O43741),-0.245 (inactive)
16,PLCL1 (UniProt Q15111),-0.03 (inactive)
17,PCBP1 (UniProt Q15365),0 (inactive)
18,PRMT8 (UniProt Q9NR22),-0.03 (inactive)
